# Most compounds without a hit are left out; they make up all but 8% or so of the library.
# VP16 counter = inhibits Gal4-VP16 luciferase reporter, ROR gamma counter-screen. Potency, µM (series often up to 53.6 µM), inactives show at the top dose activity, negative = inhibition, most hits filed as inhibitors. AID 2546. Drosophila S2 Gal4-VP16 UAS-luciferase, luminescence, 20 h. 3.5% of 310,000 active;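 note: Gal4-VP16 expression switched on by copper sulfate through the metallothionein promoter; potency is the fitted concentration of half-maximal effect; nearly all actives have a fitted effect of over 50% in size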
# ELG1 DNA repair = blocks ELG1-dependent DNA repair in HEK293T cells; 2.3% of 330,000 active; HEK293T ELG1-luciferase reporter, luminescence, 16 h; DNA damage induced by 5-fluorouridine; Potency, µM (highest dose often 46.1 µM), without a hit: at the top dose activity change, negative = inhibition, actives largely listed as inhibitors; note: potency is the fitted concentration of half-maximal effect; nearly all actives have a fitted effect of over 55% in size
#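 Reporter activity after DNA damage by 5-fluorouridine is monitored. Compound-treated cells incubate 16 hr at 37 °C, then ONE-Glo is added for 30 min before luminescence reading.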
# Coupling enz = inhibits coupling enzyme system, counter-screen for aldolase hits | coupling enzyme system counterscreen, AmpLite Red fluorescence | activity change, negative = inhibition, % at 58.2 µM, hits read low | 0.67% of 290,000 active; in the data active = activity change below about -30%
#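 Fluorescence at 525 nm excitation and 598 nm emission measured inhibition of the coupled detection system without aldolase. Compounds (at 57.5 uM final) were preincubated 10 min at room temperature with coupling enzyme reagent before a 20 min substrate/AmpLite Red step.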
# RORgamma inh = blocks mouse ROR gamma transcriptional activity; P51450; Drosophila S2 Gal4-RORgamma UAS-luciferase reporter, 20 h; Potency, µM (highest dose often 53.6 µM), without a hit: at the top dose activity change, negative = inhibition, hits mostly inhibitors; 5.4% of 310,000 active; AID 2551; note: potency is the fitted concentration of half-maximal effect; nearly all actives have a fitted effect of over 60% in size
#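 Stably transfected Drosophila Schneider cells are the test system, with ROR gamma fused to Gal4 and luciferase under UAS control; luminescence is read after 20 hr of 700 uM copper sulfate induction at ambient temperature.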
# TSHR antag = antagonists of human thyroid stimulating hormone receptor. P16473. AID 504810. TSHR-expressing cells, TSH-stimulated cAMP HTRF, 2 h; stronger effect = lower value. activity change, negative = inhibition, % at 11.5 µM. 0.2% of 330,000 active;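 active = activity change below a set negative limit, meaning inhibition stronger than a set level, cut at about -70% in these data; inconclusive = activity change between two set negative limits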
# Target sequence (P16473 whole entry, looked up): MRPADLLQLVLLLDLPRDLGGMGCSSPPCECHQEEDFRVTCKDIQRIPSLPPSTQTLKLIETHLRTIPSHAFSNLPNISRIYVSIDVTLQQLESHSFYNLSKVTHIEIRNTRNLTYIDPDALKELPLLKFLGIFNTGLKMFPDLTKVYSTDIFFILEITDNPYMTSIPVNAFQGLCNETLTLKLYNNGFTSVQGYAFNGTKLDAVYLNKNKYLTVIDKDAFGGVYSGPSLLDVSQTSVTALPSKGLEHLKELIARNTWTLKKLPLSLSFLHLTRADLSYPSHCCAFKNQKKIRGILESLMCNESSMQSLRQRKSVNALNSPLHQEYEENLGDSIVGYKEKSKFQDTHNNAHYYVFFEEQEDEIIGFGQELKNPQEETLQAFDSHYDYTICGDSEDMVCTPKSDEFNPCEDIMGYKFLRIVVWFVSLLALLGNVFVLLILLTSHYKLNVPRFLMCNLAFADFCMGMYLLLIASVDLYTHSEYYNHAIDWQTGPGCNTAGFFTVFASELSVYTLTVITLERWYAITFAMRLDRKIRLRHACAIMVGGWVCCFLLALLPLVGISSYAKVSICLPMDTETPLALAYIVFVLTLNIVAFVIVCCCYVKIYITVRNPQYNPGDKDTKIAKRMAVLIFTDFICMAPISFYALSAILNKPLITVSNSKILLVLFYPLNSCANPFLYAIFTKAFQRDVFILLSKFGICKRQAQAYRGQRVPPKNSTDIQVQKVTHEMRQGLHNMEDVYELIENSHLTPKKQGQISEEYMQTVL
#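 Inhibition of cAMP made by TSHR-expressing cells under TSH stimulation (4nM final, EC80; 2 h, 37 deg C) is quantified with a one-step lysis HTRF kit, anti-cAMP cryptate versus cAMP-d2.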
# Starred values were filed as active, the others as inactive; ? = inconclusive; / = no result shown; [ ] = remark or other dose. Unless noted, calls come from the whole dose curve; as a rule, active = well fitted curve in the direction sought with a large enough effect; inconclusive = small, poorly fitted or top-dose-only effect, or another doubt; inactive = no such curve, though single readings can be large; an effect the other way counts as inactive or inconclusive. % is set by controls: 0 for no effect and ±100 for the full control effect.
SMILES,VP16 counter,ELG1 DNA repair,Coupling enz,RORgamma inh,TSHR antag
COc1ccc(C/C(O)=C(\C#N)c2nc3ccccc3[nH]2)cc1OC,-20%,?,2,11µM*,0
CC(Sc1ccccc1)C(=O)N1CCN(S(=O)(=O)c2ccc(Cl)cc2)CC1 (stereo unspecified),8%,9%,2,1%,-3
Cc1ccc(/C=N/NC(=S)N2CCOCC2)cc1,0.89µM*,?,-6,0.56µM*,2
COC(=O)C1(C(=O)OC)C/C=C\C/C=C\c2ccccc2C1C[N+](=O)[O-] (stereo unspecified),1%,/,3,-12%,/
C/C(=N\NC(=O)COc1ccc(C#N)cc1)c1ccccc1OC(F)F,16µM*,-10%,0,11µM*,-7
O=c1[nH]c2cc3c(cc2cc1C(c1nnnn1Cc1ccccc1)N1CCCc2ccccc21)OCO3 (stereo unspecified),5%,0.65µM*,0,-15%,1
CCn1c(SCC(=O)NCCCN2CCCC2=O)nnc1-c1cccc(C)c1,/,25%,/,/,15
COc1ccc(CNS(=O)(=O)NCc2ccc(OC)c(OC)c2)cc1,-30%,?,2,?,11
COc1cccc(NC(=O)CN2CCc3ccccc3C2)c1,-9%,?,-1,16%,3
C=CCOCCn1[nH]c2ccccc2c1=O,/,9%,/,/,0
Fc1ccccc1/C=N/Nc1nc(-c2ccccn2)nc2ccccc12,0.5µM*,?,1,0.25µM*,4
COc1ccc(/C=C/C(=O)c2cc(F)ccc2OC(=O)c2ccc(OC)c(OC)c2)cc1OC,?,15µM*,-5,8.9µM*,7
O=C(CCCNS(=O)(=O)c1cccs1)N1CCN(c2cccc(Cl)c2)CC1,-5%,23µM*,0,33%,10
COC(=O)C[C@@H]1O[C@H]1[C@H](C)[C@@H](OC)C(C)C,3%[10 µM],/,0,15%[10 µM],/
CC(=O)/C(=N\Nc1ccc(Cl)cc1Cl)Sc1nnc(-c2ccccc2)n1-c1ccccc1,-25%,7%,-1,-26%,16
NC(=O)c1ccc(SCC(=O)OCC(=O)NCc2cccs2)c([N+](=O)[O-])c1,/,2%,/,/,-16
COc1ccc(C2CC(C(F)(F)F)n3ncc(C(=O)Nc4cccc(O)c4)c3N2)cc1OC (stereo unspecified),?,15µM*,3,20%,10
O=C(NNC(=O)c1ccc(Cl)cc1Cl)c1cnccn1,?,0%,1,?,-3
Cc1nc2sc(-c3ccccc3)cc2c(=O)n1-n1cccc1,8%,?,4,5%,-5
COc1ccc(-c2c(C#N)c(N)nc(Sc3ccc(Cl)cc3)c2C#N)cc1,0%,?,-1,7%,53
Cc1cs/c(=N/C(=S)Nc2ccccc2)n1C,10µM*,?,4,1.6µM*,-26
O=C(Nc1ccccc1N1CCOCC1)c1ccccc1NS(=O)(=O)c1ccc(F)c(F)c1,-21%,21µM*,7,22%,-23
NC(=O)C1CCN(CC(=O)c2c[nH]c3ccc(F)cc23)CC1,16µM*,4%,1,-35%,23
Cc1ccccc1C(=O)NC(=S)N(CCO)Cc1ccccc1,2.8µM*,-3%,2,2µM*,-1
C=CCNc1nc(-c2cc3ccccc3o2)cs1,?,?,-2,-33%,2
SMILES,VP16 counter,ELG1 DNA repair,Coupling enz,RORgamma inh,TSHR antag
Cc1[nH]n(-c2ccccc2)c(=O)c1/C=N/NC(=O)C(C)C,3.2µM*,-14%,-16,6.3µM*,-25
COc1ccc(-c2cc(C(=O)NCC(c3ccco3)N(C)C)c3ccccc3n2)cc1OC (stereo unspecified),/,?,/,/,-4
CCN1CCN(c2ccc(NC(=O)c3cc(S(=O)(=O)N4CCCC4)ccc3Cl)cc2)CC1,/,25%,/,/,-20
Cc1ccc(C(=O)NNc2cc(N3CCCC3)nc(N3CCCC3)n2)cc1,?,-4%,-10,5µM*,-6
CC(C(=O)N(C)C1CCS(=O)(=O)C1)N1C(=O)/C(=C/c2ccc(F)cc2)SC1=S (stereo unspecified),16µM*,10%,/,-7%,-12
COc1ccc(-c2nnn(CC(=O)N(Cc3ccco3)C(C(=O)NCC3CCCO3)c3ccco3)n2)cc1 (stereo unspecified),4%,-3%,-2,8%[10 µM],4
CN(CC(=O)Nc1c(Cl)cccc1Cl)C(=O)Cc1cccs1,/,2%,/,/,-2
O=C(NC(=S)N1CCN(c2ccccn2)CC1)c1ccco1,3.2µM*,1%,1,0.18µM*,-1
COc1cc(OC)c(NC(=O)CN(C)S(=O)(=O)c2ccc(-c3ccc(=O)[nH]n3)s2)cc1Cl,2%,6.5µM*,/,5%,1
COc1ccccc1NC(=S)NNC(=O)c1c(Cl)c(C)nn1C,?,?,/,1.6µM*,-22
Cc1ccc2nc(-c3cccc(S(=O)(=O)N(C)C)c3)cn2c1,-15%,?,-32*,34%,-29
COCCSc1nnc(NC(=O)c2ccc3c(c2)OCO3)s1,25%,?,-11,?,2
COc1ccc(C2C(C#N)=C(SC)NC3=C2C(=O)CC(C)(C)C3)cc1 (stereo unspecified),-11%,-5%,4,?,11
C[C@@]12CCC(=O)C=C1C=CC1C2CC[C@]2(C)C1CC[C@@]21CCC(=O)O1 (stereo partly specified),-2%,/,1,39%,/
CCN(CC(=O)NCc1cccs1)C(=O)Cc1ccc(C)c(C)c1,/,18%,/,/,19
O=C1C(=C2CCCCC2)SC(=S)N1Cc1ccco1,-1%,-14%,0,13µM*,0
O=C(CSc1nnc(SCc2ccccc2)s1)NNC(=S)Nc1ccccc1,13µM*,-6%,3,14µM*,21
CCCC(=O)Nc1nnc(-c2ccc(Cl)s2)o1,?,14%,-2,8.9µM*,-5
CCOC(=O)Cc1csc(NC(=O)c2csc3c2CCCC3)n1,-18%,-10%,-6,13µM*,-4
COc1ccc(NC(=O)Cc2c[nH]c3ccccc23)cc1S(=O)(=O)N1CCOCC1,4%,-10%,1,-13%,-3
O=C(CSc1ccccn1)N/N=C/c1cc([N+](=O)[O-])ccc1O,7.1µM*,16µM*,10,2µM*,-4
COc1cccc(NC(=S)NC(=O)/C=C/c2ccco2)c1,?,?,1,11µM*,-11
